Bioassay records (PubChem)
Many of the other results were omitted from the sample, so hits are more common in it than they were.
BL2 CD40 inh: CD40 pathway inhibition in BL2 cells | BL2 NF-kB luciferase reporter, CD40L-induced, 4 h | inhibition, % at 10 µM | 83,000 compounds, 0.94% hits | AID 1053188;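 active = mean inhibition of at least 50% with a set share of replicates also reaching that level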;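 note: 0% = neutral control wells and 100% = IKK inhibitor VII at 50 µM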
Numbers without * were called inactive; [ ] = another dose, or the depositor's remark.

For C=C1C(=O)OC2C1C(OC(=O)C(C)=CC)CC(=C)C1C(O)C3OC3(C)C21O (stereo not given) the results were BL2 CD40 inh 33.
Screening O=C(NCCc1ccccc1)c1noc2c1CCc1ccccc1-2 returned BL2 CD40 inh -38.
`OC(CCN1CCC2CCC(C2)C1)c1ccc(Br)cc1` (stereo not given) gave BL2 CD40 inh 9.
COc1ccc2sc(N(CCCN(C)C)C(=O)c3ccc(C(=O)c4ccccc4)cc3)nc2c1 was read as BL2 CD40 inh 9.
`Cc1csc(N=Nc2ccc(N(C)C)cc2)[n+]1[O-]` gave BL2 CD40 inh 80*.
`COc1ccc(CN2C[C@H](O)COC[C@H]3O[C@H](CC(=O)N(C)C)CC[C@@H]32)cc1` gave BL2 CD40 inh -4[25 µM].
`N#C[C@@H]1N[C@H](CO)[C@H]1c1ccc(C#CC2CCCC2)cc1` gave BL2 CD40 inh 13.
`Cc1ccc(CN2CC(C(=O)Nc3ncc(C)s3)CC2=O)cc1` (stereo not given) gave BL2 CD40 inh 78*.
N#C[C@@H]1[C@@H](c2ccc(C#Cc3ccccc3F)cc2)[C@@H](CO)N1C(=O)C1CCCC1 was read as BL2 CD40 inh -21.
For CCCSc1nc(C)c2cc(C)cc(C)c2n1 the results were BL2 CD40 inh 8.
Screening c1ccc(-c2nnc(-c3ccccn3)nn2)nc1 returned BL2 CD40 inh 49*.
Screening C=C1CC(COc2cc(=O)oc3ccccc23)(c2ccccc2)OC1=O (stereo not given) returned BL2 CD40 inh 31.
`O=C(O/N=C(\c1ccccc1)c1ccccn1)c1cccc2ccccc12` gave BL2 CD40 inh 3.
Screening CC(C)COC(=O)N(C)C[C@@H]1OCc2ccccc2-c2ccccc2C(=O)N([C@H](C)CO)C[C@H]1C returned BL2 CD40 inh 7[25 µM].
Screening COc1ccc(S(=O)(=O)N(C)C[C@H]2Oc3c(NC(=O)Nc4c(C)noc4C)cccc3C(=O)N([C@H](C)CO)C[C@H]2C)cc1 returned BL2 CD40 inh -4[25 µM].
`O=c1[nH]c(=O)n(C2CC(O)C(CO)O2)cc1Br` (stereo not given) gave BL2 CD40 inh -10.
COC(=O)/C=C1\Nc2ccc(Cl)cc2C(=O)NC1=O was read as BL2 CD40 inh 16.
For C[C@H]1CN([C@@H](C)CO)C(=O)c2c(c3ccccc3n2C)-c2ccccc2CO[C@H]1CN(C)C(=O)Nc1ccccc1C(F)(F)F the results were BL2 CD40 inh 59*[25 µM].
COc1ccc(C#Cc2ccc([C@@H]3[C@H]4CN(C(=O)Nc5cccc(F)c5)CCCCN4[C@H]3CO)cc2)cc1 was read as BL2 CD40 inh 5[25 µM].
O=C(Nc1ccccc1F)N1CCCCN2[C@H](C1)[C@@H](c1ccc(C#Cc3cccnc3)cc1)[C@@H]2CO was read as BL2 CD40 inh 9[25 µM].
Screening O=C(NCC1CC1)[C@H]1[C@H](CO)[C@H]2Cn3c(ccc(-c4cccc(F)c4)c3=O)[C@H]2N1CC1CCOCC1 returned BL2 CD40 inh 0[25 µM].
`CCCNC(=O)N1[C@H](CO)[C@H](c2ccc(/C=C/c3ccccc3)cc2)[C@@H]1C#N` gave BL2 CD40 inh 66*[25 µM].
For O=C(Nc1nccs1)[C@H]1[C@H](CO)[C@H]2Cn3c(ccc(-c4cncnc4)c3=O)[C@H]2N1CC1CCCC1 the results were BL2 CD40 inh 7[25 µM].
`CC(C)(C)[S@@](=O)N1Cc2cc(C(=O)NCCN3CCCC3)nc(-c3cccc(-c4cccc(C#N)c4)c3)c2[C@H]1CCO` gave BL2 CD40 inh 9.
For c1ccc(-c2nc(-c3ccccn3)no2)cc1 the results were BL2 CD40 inh 87*.
For c1ccc2[nH]c(-c3ccc4c(c3)OCO4)nc2c1 the results were BL2 CD40 inh 14.
`O=C(C1CCOCC1)N1C[C@@H]2N[C@H](C1)C2c1ccc(/C=C/c2ccccc2)cc1` (stereo not given in full) gave BL2 CD40 inh 40[25 µM].
For C[C@@H]1CN([C@H](C)CO)C(=O)c2cc(NS(=O)(=O)c3ccc(F)cc3)ccc2O[C@@H](C)CCCCO[C@@H]1CN(C)S(=O)(=O)c1ccc(F)cc1 the results were BL2 CD40 inh 15.
`C[C@@H]1CN([C@@H](C)CO)C(=O)c2c(c3ccccc3n2C)-c2ccccc2CO[C@@H]1CN(C)C(=O)Nc1cccc(C(F)(F)F)c1` gave BL2 CD40 inh 24[25 µM].
`CCN1CCN(S(=O)(=O)Cc2ccccc2Cl)CC1` gave BL2 CD40 inh 6.
`O=C(COC(=O)c1cccs1)c1ccc2ccccc2c1` gave BL2 CD40 inh -83.
For C[C@H]1CN([C@@H](C)CO)C(=O)Cc2cc(NS(=O)(=O)c3cccs3)ccc2O[C@@H]1CN(C)Cc1ccc(Cl)c(Cl)c1 the results were BL2 CD40 inh 57*.
`COc1ccc(-c2ccc3c(c2)[C@@H]2[C@@H](CCN2C(=O)Nc2ccc(F)cc2)[C@H](CO)N3C)cc1` gave BL2 CD40 inh 12.
N#Cc1cccc(-c2ccc(C3[C@@H]4CN(C(=O)C5CCOCC5)C[C@H]3N4)cc2)c1 (stereo not given in full) was read as BL2 CD40 inh 0[25 µM].
`CCN1CCN(C(=O)c2ccc(-c3nc4ccccc4s3)s2)CC1` gave BL2 CD40 inh -45.
`O=C1CC(c2cccs2)Sc2nc3ccccc3n21` (stereo not given) gave BL2 CD40 inh -108.
`CCCCNC(=O)c1ccc(NC(C)=O)c(Cl)c1` gave BL2 CD40 inh 8.
For Nc1cccc2nc3ccccc3cc12 the results were BL2 CD40 inh active.
Screening C[C@H]1CCCCO[C@@H](CN(C)C(=O)Nc2ccc(C(F)(F)F)cc2)[C@@H](C)CN([C@@H](C)CO)C(=O)c2cc(NC(=O)Nc3ccc4c(c3)OCO4)ccc2O1 returned BL2 CD40 inh 3.
For CCCNC(=O)N1CC2(CN(Cc3cccc(F)c3)C2)c2c([nH]c3cc(OC)ccc23)[C@@H]1CO the results were BL2 CD40 inh 11[25 µM].
Oc1ccc(CCc2ccccn2)cc1 was read as BL2 CD40 inh -46.
`C[C@H](CO)N1C[C@H](C)[C@@H](CN(C)S(=O)(=O)c2ccccc2)Oc2ccc(NC(=O)Nc3ccccc3)cc2C1=O` gave BL2 CD40 inh 1.
For Cc1ccc(C2(C)NC(=O)N(CC(=O)Nc3cccnc3Cl)C2=O)cc1 (stereo not given) the results were BL2 CD40 inh 26*.
O=C(CCS(=O)(=O)c1ccccc1)Nc1ccc(N2CCOCC2)cc1 was read as BL2 CD40 inh -25.
